Rows were chosen to be rich in hits. Some 21% of all compounds tested hit in one or more screens of this group.
Cycloheximide cs – counter-screen for Shiga toxin inhibitors: cycloheximide protein synthesis inhibition | cell reporter, cycloheximide protein synthesis inhibition counterscreen | max response, % | 12% of 300,000 active | AID 2314; in the data active = max response mostly above about 13%, no sharp cut-off; inactive = mostly below about 14%; also: read at 38.3 µM for the half of the compounds with a filed dose; 0% is about no effect
Shiga toxin inh – blocks Shiga toxin action in Vero cells; 9.2% of 290,000 active; inhibition, % at 38.7 µM; Vero cells, Shiga toxin protein synthesis inhibition reporter; in the data active = inhibition mostly above about 28%, no sharp cut-off; inactive = mostly below about 43%; also: 0% is about no effect
SARS PLP yeast – SARS-CoV PLP inhibition in yeast | S. cerevisiae expressing SARS-CoV PLpro, growth rescue | Potency, µM (top dose mostly 32.9 µM), for inactives: top-dose activity, positive = growth rescue, usual class: activators | 0.19% of 330,000 active | AID 485353; calls by dose curve; also: potency is read from the fitted curve at half-maximal effect; 0% is about no effect; nearly all actives have a fitted effect of over 55% in size
NS1 function inh – inhibitors of influenza NS1 protein function; AID 2326; 0.4% of 270,000 active; Potency, µM (highest dose often 46.1 µM), without a hit: at the highest dose activity, positive = more growth; calls by dose curve; also: potency is read from the fitted curve at half-maximal effect; actives are rising curves; nearly all actives have a fitted effect of over 50% in size
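Read-out: OD600 growth recovery of NS1-expressing budding yeast. Cells grown overnight at 30C in -URA glucose medium, washed, resuspended and diluted 1:100 in 2% galactose assay medium, pH 6.0. Same strain lacking NS1 served as positive control.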
Pf growth 48h – inhibits P. falciparum growth in the first generation, 48 h. Potency, µM (series often up to 28.7 µM), without a hit: top-dose activity change, negative = inhibition, usual class: inhibitors. 5.9% of 310,000 active. P. falciparum luciferase growth in erythrocytes, 48 h; also: potency is read from the fitted curve at half-maximal effect; % is scaled to controls: 0 for no effect and ±100 for the full control effect
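Here the parasites carry a stable luciferase gene and grow inside erythrocytes in Albumax-based RPMI medium with compound for one erythrocytic cycle. Activity is scored as loss of luminescent signal.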
Pf growth 96h – inhibits malaria parasite growth, 96 h; 6.9% of 320,000 active; Potency, µM (top dose mostly 28.7 µM), for inactives: at the top dose activity change, negative = inhibition, most hits filed as inhibitors; P. falciparum luciferase reporter growth, 96 h; also: potency is read from the fitted curve at half-maximal effect; % is scaled to controls: 0 for no effect and ±100 for the full control effect
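P. falciparum expressing integrated firefly luciferase grown in erythrocytes (2% hematocrit, 0.05% parasitemia final) with compounds for 96 hours at 37 C, 5% CO2. Growth inhibition read as loss of luminescence after adding luciferase detection reagent.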
The depositor's hits bear a star. Unless noted, calls follow the shape of the dose curve; as a rule, active = well fitted inhibition curve with a large enough effect; inconclusive = small, poorly fitted or top-dose-only effect, or another doubt; inactive = no such curve, though single readings can be large or run the other way.

`COc1ccccc1C#Cc1ccc2c(=O)c3ccccc3n(C)c2c1` gave Cycloheximide cs 6, Shiga toxin inh 20, SARS PLP yeast 0%, NS1 function inh -10%, Pf growth 48h inconclusive and Pf growth 96h inconclusive.
Screening Cc1cc(S(=O)(=O)Nc2ccc(C(=O)NCCCN3CCCC3=O)cc2)ccc1F returned SARS PLP yeast -3%, Pf growth 48h 0% and Pf growth 96h -3%.
COc1ccc(-n2c(=O)c3c(C)c(C)sc3n(Cc3ccc(F)cc3)c2=O)c(OC)c1 was read as Cycloheximide cs -2, Shiga toxin inh -9, SARS PLP yeast 1%, Pf growth 48h inconclusive and Pf growth 96h inconclusive.
Cc1ccc(CN2C(=O)C(C)Oc3ccccc32)cc1 (configuration not stated) was read as Cycloheximide cs 2, Shiga toxin inh 4, SARS PLP yeast -3%, NS1 function inh -4%, Pf growth 48h 20% and Pf growth 96h -25%.
For COc1ccc(N(C(=O)CSCC(=O)Nc2cc(C)on2)C(C(=O)NC2CCCCC2)c2ccc(O)c(O)c2)cc1 (configuration not stated) the results were Cycloheximide cs -1, Shiga toxin inh -2, SARS PLP yeast -9%, NS1 function inh 2%, Pf growth 48h -4% and Pf growth 96h 2.6µM*.
NCCCC(N)CC(=O)NCC1NC(=O)C(CO)NC(=O)C(N)CNC(=O)C(C2CCN=C(N)N2)NC(=O)/C(=C/NC(N)=O)NC1=O (configuration not stated) was read as Pf growth 48h 1% and Pf growth 96h -20%.
Screening COc1ccc(N(C(=O)/C=C/C(=O)Nc2cc(C)on2)C(C(=O)NC2CCCC2)c2ccccc2C)cc1 (configuration not stated) returned Cycloheximide cs -3, Shiga toxin inh -11, SARS PLP yeast 5%, NS1 function inh 5%, Pf growth 48h 9.3µM* and Pf growth 96h 5%.
Cc1ccc(C)c(NC(=S)NNC(=O)c2ccc(Br)o2)c1 was read as Cycloheximide cs 16*, Shiga toxin inh 70*, SARS PLP yeast inconclusive, NS1 function inh 25%, Pf growth 48h -8% and Pf growth 96h 5%.
`Cc1ccc(S(=O)(=O)N2CCOCC2)cc1N/N=C(\C#N)c1nc2ccccc2[nH]1` gave Cycloheximide cs 9, Shiga toxin inh 5, SARS PLP yeast 0%, NS1 function inh inconclusive, Pf growth 48h inconclusive and Pf growth 96h 3.3µM*.
COc1ccc(OC)c(NC(=O)CC2SC(=Nc3ccccc3)N(CCc3ccccn3)C2=O)c1 (configuration not stated) was read as Cycloheximide cs 7, Shiga toxin inh -11, SARS PLP yeast -16%, NS1 function inh 5%, Pf growth 48h 15µM* and Pf growth 96h 4.7µM*.
For Cn1c(SCc2ccc(F)cc2Cl)nc2ccccc2c1=O the results were SARS PLP yeast 1%, Pf growth 48h inconclusive and Pf growth 96h inconclusive.
Screening O=C(Nc1cccc(NC(=O)c2ccco2)c1)c1ccc2c(c1)OCO2 returned Cycloheximide cs 10, Shiga toxin inh 22, SARS PLP yeast 2%, NS1 function inh -34%, Pf growth 48h 11% and Pf growth 96h -12%.
COCC1CCCCN1C(=O)c1ccc(OC2CCN(Cc3ccccn3)CC2)cc1 (configuration not stated) was read as Cycloheximide cs 6, Shiga toxin inh 11, SARS PLP yeast inconclusive, NS1 function inh -5%, Pf growth 48h 36% and Pf growth 96h inconclusive.
For COc1cccc2oc3cc(C#CC4(O)CCCCC4)ccc3c(=O)c12 the results were Cycloheximide cs 35*, Shiga toxin inh 58*, SARS PLP yeast -19%, NS1 function inh -66%, Pf growth 48h 330% and Pf growth 96h inactive.
For N#C/C(=C(/O)COC(=O)CCc1ccc(S(=O)(=O)N2CCOCC2)cc1)c1nc2ccccc2[nH]1 the results were Cycloheximide cs 5, Shiga toxin inh 45, SARS PLP yeast -10%, NS1 function inh 19%, Pf growth 48h inconclusive and Pf growth 96h inconclusive.
For Cc1ccc(F)cc1N=Cc1c(O)c2ccccc2oc1=O the results were Cycloheximide cs -1, Shiga toxin inh -17, SARS PLP yeast -3%, NS1 function inh -4%, Pf growth 48h 1% and Pf growth 96h 2%.
`CC1CC2(O)c3no[n+]([O-])c3CCC2N1O` (configuration not stated) gave Cycloheximide cs -4, Shiga toxin inh -2, SARS PLP yeast 1%, NS1 function inh 3%, Pf growth 48h 13% and Pf growth 96h 10µM*.
Screening CC(C)(Oc1ccc(Cl)cc1)C(=O)NC1CCCCC1 returned SARS PLP yeast 1%, Pf growth 48h 12µM* and Pf growth 96h -2%.
For Cc1cccc(C)c1NC(=S)NCCc1ccc(O)c(O)c1 the results were Cycloheximide cs 6, Shiga toxin inh -2, SARS PLP yeast -1%, Pf growth 48h 10µM* and Pf growth 96h -20%.
For Cc1cc(NC(=O)c2ccc3c(c2)OCO3)ccc1NC(=O)c1ccco1 the results were Cycloheximide cs 14*, Shiga toxin inh 48, SARS PLP yeast -8%, NS1 function inh 1%, Pf growth 48h 84% and Pf growth 96h -2%.
`Cc1cc(NC(=O)CSCC(=O)N(c2ccc(F)cc2)C(C(=O)NC2CCCCC2)c2ccc(O)c(O)c2)no1` (configuration not stated) gave Cycloheximide cs -1, Shiga toxin inh -3, SARS PLP yeast 0%, NS1 function inh 5%, Pf growth 48h inconclusive and Pf growth 96h 15µM*.
For CCSc1ncc(Cl)c(C(=O)N(Cc2ccc(N(C)C)cc2)C2CCS(=O)(=O)C2)n1 (configuration not stated) the results were Cycloheximide cs -4, Shiga toxin inh -12, SARS PLP yeast 2%, NS1 function inh -12%, Pf growth 48h 10µM* and Pf growth 96h 9%.
`O=C(Nc1ccc(Cl)c([N+](=O)[O-])c1)C(Sc1ccccc1)c1ccccc1` (configuration not stated) gave Cycloheximide cs 6, Shiga toxin inh -17, SARS PLP yeast -83%, NS1 function inh -32%, Pf growth 48h 13µM* and Pf growth 96h inconclusive.
For COCCN(C(=S)Nc1cccc(C)c1)C(C)c1cccnc1 (configuration not stated) the results were Cycloheximide cs -6, Shiga toxin inh -14, SARS PLP yeast -5%, Pf growth 48h -2% and Pf growth 96h 0%.
Screening COc1ccc2sc3ccccc3c(=O)c2c1OC returned Cycloheximide cs 34*, Shiga toxin inh 71*, SARS PLP yeast -7%, NS1 function inh -77%, Pf growth 48h 122% and Pf growth 96h 56%.
Screening Cc1ccc(/C=N/n2c(C)nnc2C)o1 returned Cycloheximide cs 5, Shiga toxin inh 9, SARS PLP yeast -18%, NS1 function inh 7%, Pf growth 48h 11% and Pf growth 96h 17%.

Source: PubChem (National Center for Advancing Translational Sciences (NCATS))
